This is part of a sample that, as a whole, favours compounds with a hit. Of some 83,000 tested, about 20% had one in any assay.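 Testing used 96-well plates and a 48-hour single-concentration exposure. Example: -40 means 40% of the starting cells died.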 A number with no mark means an inactive call. The source made the active and inactive calls. How the source made its calls: active means growth percent below 10; inactive means the rest.

Common to all, as to assay: NCI-60 one-dose screen, 48 h (100 = growth as untreated, 0 = no growth, -100 = all killed)
Common to all, as to details: 10 µM unless noted

The subject of experiment [1] is MOLT-4 leukemia.
The subject of experiment [2] is RPMI-8226 leukemia.
For experiment [3], the system named is OVCAR-8 ovarian.
In experiment [4] the test system is OVCAR-5 ovarian.
Experiment [5] deals with OVCAR-4 ovarian.
Experiment [6] concerns SK-OV-3 ovarian.
Experiment [7] relates to IGROV1 ovarian.
For experiment [8], the system named is OVCAR-3 ovarian.
Experiment [9] has as its system HS 578T breast.
Experiment [10] relates to NCI/ADR-RES ovarian.
Experiment [11] has as its system T-47D breast.
Experiment [12] concerns BT-549 breast.
The test system of experiment [13] is MDA-MB-435 melanoma.
Experiment [14] has as its system SW-620 colon.
Experiment [15] deals with MCF7 breast.
The test system of experiment [16] is HCT-116 colon.
For experiment [17], the system named is HCC-2998 colon.
The test system of experiment [18] is KM12 colon.

Take `CCN(CC)CCOC(=O)C(OC(C)C)(c1ccccc1)c1ccccc1`: the growth in experiment [1] was 93.1%; in experiment [2] it was 102%; in experiment [3], 106%; in experiment [4], 92.9%; in experiment [5], 103%; in experiment [6], 94.4%. For the same compound, the growth in experiment [7] was 87.2%; in experiment [8], 97.3%; in [9], 93.4%; in experiment [10], 100%; in experiment [11] it was 93.8%; in experiment [12], 96.6%. The growth in experiment [13] was 103%; in experiment [14], 91.5%; in experiment [15], 95.3%; in experiment [16] it was 78.4%; in [17], 108%; in [18] it was 101%.
On to `COc1ccc(/C=C/c2cc(OC)c(OC)c(OC)c2)cc1NC(=O)/C=C/c1ccc(F)cc1`, for which the growth in experiment [1] was 13.5%; in experiment [2] it was 51.8%; in experiment [3] it was 36.7%; in experiment [4], 57.5%; in experiment [5], 61.4%; in [6], -29% (active). Further, the growth was 46.9% in [7]; -10.9% (active) in [8]; 5.66% (active) in [9]; -3.74% (active) in experiment [10]; 32.1% in experiment [11]; 35.1% in experiment [12]. The growth in experiment [13] is -41.4% (active); in experiment [14] it was 30.5%; in [15] it was 20.6%; in experiment [16], 23%; in experiment [17], 17.2%; in [18], 25%.
Take `CC(=O)OCC1O[C@@H]([S-])C(OC(C)=O)[C@H](OC(C)=O)[C@@H]1OC(C)=O.[Au+].c1ccc(CN2[CH-]N(Cc3ccccc3)C(c3ccccc3)=C2c2ccccc2)cc1`: the growth in experiment [1] is 11.2%; in [2], -2.4% (active); in experiment [3], 53.2%; in [4], 93%; in experiment [5], 60.2%; in experiment [6], 56.9%. Also, the growth in [7] was 14.3%; in experiment [8], -18.5% (active); in experiment [9] it was 43.5%; in experiment [10], 98.7%; in experiment [11], -37.1% (active); in [12], -30.2% (active). The growth in experiment [13] was 48.4%; in [14], 8.97% (active); in [15], -3.49% (active); in experiment [16], 18.8%; in experiment [17] it was -57.4% (active); in experiment [18], 59.6%.
With `C[C@]12CCc3sc(-c4ccccc4O)nc3C1=CC[C@@H]1[C@@H]2CC[C@]2(C)C(=O)CC[C@@H]12`, the growth in experiment [1] is 94.7%; in experiment [2], 107%; in experiment [3], 105%; in experiment [4] it was 104%; in [5], 108%; in experiment [6] it was 102%. The growth in [7] is 103%; in experiment [8] it was 104%; in experiment [9], 105%; in experiment [10] it was 106%; in experiment [11], 90.1%; in [12], 110%. The growth in experiment [13] was 102%; in [14], 103%; in experiment [15], 93.3%; in experiment [16], 104%; in experiment [17], 111%; in experiment [18], 107%.
`COC(=O)C12CC(NC(=O)c3csc([C@@H](C[C@H](C(C)C)N(C)C(=O)[C@@H](NC(=O)[C@H]4CCCCN4C)C(C)C)OC(C)=O)n3)(C1)C2`: the growth in experiment [1] is 14.3%; in experiment [2], 17.8%; in experiment [3] it was 24.8%; in experiment [4], 46.8%; in experiment [5] it was 50.4%; in experiment [6], 13.2%. In addition, the growth in [7] was 19.3%; in [8] it was -17.5% (active); in [9] it was 35.3%; in experiment [10], -4.67% (active); in experiment [11], 75.2%; in experiment [12], -25.8% (active). The growth in experiment [13] is -43.7% (active); in experiment [14] it was 27.4%; in experiment [15], 15.4%; in experiment [16], 4.37% (active); in experiment [17], 10.4%; in experiment [18], 11.1%.
On to `Clc1ccc(CO/N=C(\Cn2ccnc2)c2ccc(Cl)cc2Cl)c(Cl)c1`, for which the growth in experiment [1] was -4.84% (active); in experiment [2], -3.32% (active); in [3], 9.94% (active); in experiment [4] it was 15.8%; in [5], 20.7%; in [6], 101%. In addition, the growth in experiment [7] was 6.54% (active); in experiment [8], -60.1% (active); in [9] it was -4.93% (active); in [10], -12.2% (active); in [11], 101%; in [12] it was -44% (active). For the same compound, the growth in [13] is -13.2% (active); in experiment [14] it was 8.71% (active); in experiment [15], 0.337% (active); in experiment [16] it was -79.3% (active); in [17], 3.92% (active); in experiment [18] it was -1.07% (active).
Consider `CC(=O)O[C@H]1C(=O)[C@@]2(C)[C@H]([C@H](OC(=O)c3ccccc3)[C@]3(O)C[C@H](OC(=O)[C@H](OC(=O)OCC4COC(C)(C)O4)[C@@H](NC(=O)c4ccccc4)c4ccccc4)C(C)=C1C3(C)C)[C@]1(OC(C)=O)CO[C@@H]1C[C@@H]2O` (stereo partly specified), for which the growth in experiment [1] is 35.8%; in experiment [2], 13%; in experiment [3], 39.3%; in [4], 20.8%; in [5] it was 79%; in [6], 48.5%. Besides, the growth is 35.3% in [7]; 15% in [8]; 30.5% in experiment [9]; 91.4% in experiment [10]; 40.7% in experiment [11]; 38.2% in [12]. Moreover, the growth in experiment [13] was -49.6% (active); in [14], 38.7%; in experiment [15] it was 18.9%; in [16], 19.2%; in [17], 39.9%; in experiment [18], 18.7%.
Regarding `CC(=O)Oc1ccccc1C(=O)NCCC[Se]C#N`, the growth in [1] was 10.7%; in experiment [2], 91.1%; in experiment [3] it was -13.9% (active); in experiment [4], 83.3%; in [5], 57.2%; in experiment [6] it was 32.6%. Besides, the growth was 10.8% in experiment [7]; -5.3% (active) in experiment [8]; 17.1% in experiment [9]; 14.4% in [10]; 83.3% in experiment [11]; -97% (active) in [12]. For the same compound, the growth in experiment [13] was 3.02% (active); in experiment [14] it was 72.9%; in experiment [15], 14.5%; in experiment [16], 0.0792% (active); in experiment [17], 97.9%.
As for `COC1OC(CO)C(O)C(O)[CH]1[Hg][O]C(C)=O` (stereo unspecified), the growth in [1] is 91.1%; in experiment [2] it was 104%; in [3] it was 103%; in [4], 102%; in [5] it was 95.6%; in experiment [6], 117%. Further, the growth in experiment [7] was 86.9%; in experiment [8], 75.9%; in experiment [9], 89.8%; in experiment [10], 92.4%; in experiment [11], 63.8%; in experiment [12], 103%. The growth in [13] was 93.7%; in experiment [14], 89%; in experiment [15], 53.2%; in experiment [16], 102%; in experiment [17] it was 106%; in [18], 94.5%.

Source of the values: PubChem BioAssay (NCI).
